Most compounds without a hit are left out; they make up all but 12% or so of the library.
G9a block = G9a (human) methyltransferase inhibition; G9a H3K9 monomethylation, AlphaScreen, 2 h; Potency, µM (titrated, usually from 102 µM), inactives show at the top dose activity, negative = inhibition, usual class: inhibitors; 350,000 tested, 8.8% active; AID 504332; also: % is scaled to controls: 0 for no effect and ±100 for the full control effect; nearly all actives have a fitted effect of over 75% in size
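Using a bead-based AlphaScreen, monomethylated H3K9 product from 2 h room-temperature reactions (G9a 20 nM, peptide 500 nM, SAM 20 uM) was detected with 0.5 ug/mL rabbit anti-H3K9me1 antibody.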
HP1b chromo inh = inhibitors of HP1-beta chromodomain binding to methylated histone tails. P83916. AlphaScreen HP1-beta / biotin-H3K9me3 peptide binding. Potency, µM (doses to about 114 µM), without a hit: top-dose activity change, negative = inhibition, usual class: inhibitors. 390,000 tested, 0.56% active; also: nearly all actives have a fitted effect of over 70% in size
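AlphaScreen: HP1-beta (50 nM) preformed 30 min with biotin-H3(1-18)K9me3 peptide (50 nM) in PBS pH 7.4, 0.01% Tween-20. Compound added for 30 min at RT, then streptavidin donor/nickel chelate acceptor beads (10 ug/mL) for 30 min.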
BAZ2B inh = inhibitors of human BAZ2B bromodomain | Potency, µM (titrated, usually from 114 µM), for inactives: at the top dose activity change, negative = inhibition, actives largely listed as inhibitors | AID 504333 | AlphaScreen BAZ2B-H3K14Ac peptide displacement | Q9UIF8 | 360,000 tested, 4.4% active; also: % is scaled to controls: 0 for no effect and ±100 for the full control effect; nearly all actives have a fitted effect of over 60% in size
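Multi-concentration screen (max 110 uM) measuring displacement of acetylated histone H3 peptide from BAZ2B by AlphaScreen, using 50 nM protein, 50 nM peptide and 10 ug/mL streptavidin donor plus Ni-chelate acceptor beads.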
Sfp PPTase inh = inhibitors of Bacillus subtilis Sfp phosphopantetheinyl transferase; Q9F4F7; Biochemical Sfp PPTase activity, qHTS; Potency, µM, for the others: largest response in the series, negative = inhibition, most hits filed as inhibitors; 310,000 tested, 3.5% active; AID 1490;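 also: the enzyme is Sfp with the accession as filed and its product quenches rhodamine fluorescence; 0% = enzyme reaction without inhibitor and -100% = no enzyme wells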
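Reaction rates are the 30-min fluorescence difference (ex 525, em 598 nm) in wells containing 15 nM Sfp, 5 uM rhodamine-CoA and 12.5 uM BHQ-2-YbbR at pH 7.6 with 10 mM MgCl2.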
JMJD2A Tudor = JMJD2A Tudor domain (human) inhibition; O75164; AlphaScreen JMJD2A-Tudor / H3K4me3 peptide binding; Potency, µM (highest dose often 114 µM), without a hit: at the top dose activity change, negative = inhibition, hits mostly inhibitors; 390,000 tested, 4.4% active; AID 504339; also: % is scaled to controls: 0 for no effect and ±100 for the full control effect; nearly all actives have a fitted effect of over 50% in size
PLK1 PBD block = inhibitors of human PLK1 polo-box domain binding; Plk1 PBD binding of FITC phosphopeptide, fluorescence polarization; Potency, µM, for inactives: max response, negative = inhibition, hits mostly inhibitors; 360,000 tested, 2.8% active; AID 720504; also: series mostly up to about 57 µM; % is scaled to controls: 0 for no effect and ±100 for the full control effect; nearly all actives have a fitted effect of over 65% in size
Target sequence (P53350 whole entry, looked up, the tested form may be a part): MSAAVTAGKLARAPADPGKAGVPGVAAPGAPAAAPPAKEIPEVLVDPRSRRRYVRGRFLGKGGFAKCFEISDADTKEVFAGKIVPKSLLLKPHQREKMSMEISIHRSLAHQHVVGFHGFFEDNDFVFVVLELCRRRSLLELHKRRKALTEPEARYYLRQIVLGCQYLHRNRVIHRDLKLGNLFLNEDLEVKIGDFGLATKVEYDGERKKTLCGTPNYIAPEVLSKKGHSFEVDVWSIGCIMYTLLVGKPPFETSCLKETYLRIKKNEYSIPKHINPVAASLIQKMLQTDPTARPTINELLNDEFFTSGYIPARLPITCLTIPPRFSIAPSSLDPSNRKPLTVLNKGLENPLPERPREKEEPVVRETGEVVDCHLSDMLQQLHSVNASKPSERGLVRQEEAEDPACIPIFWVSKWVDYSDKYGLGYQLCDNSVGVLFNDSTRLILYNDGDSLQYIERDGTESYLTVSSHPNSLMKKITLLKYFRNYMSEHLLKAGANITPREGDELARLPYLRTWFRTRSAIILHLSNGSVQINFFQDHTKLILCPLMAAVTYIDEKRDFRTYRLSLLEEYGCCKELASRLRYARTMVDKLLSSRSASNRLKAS
* = called active by the depositor; ? = inconclusive; nt = not tested or not shown; ! = repeats disagree; [ ] = another dose, or the depositor's remark. Calls follow the shape of the dose curve; as a rule, active = well fitted curve in the direction sought with a large enough effect; inconclusive = small, poorly fitted or top-dose-only effect, or another doubt; inactive = no such curve, though single readings can be large; an effect the other way counts as inactive or inconclusive. Potency is read from the fitted curve at half-maximal effect.

SMILES	G9a block	HP1b chromo inh	BAZ2B inh	Sfp PPTase inh	JMJD2A Tudor	PLK1 PBD block
CCn1c(SCC(=O)c2ccc(O)c(O)c2)nnc1-c1ccc(C)cc1	10%[2.33 µM]	-10%	?	-16%	28µM*	-14%
CC(/C=C1\SC(=S)N(CCCC(=O)Nc2ccc(C(=O)O)cc2)C1=O)=C\c1ccccc1	13µM*	-28%	40µM*	-10%	?	?
COc1ccc2c(c1)O[C@@H](c1cccc(C(F)(F)F)c1)[C@H](OC(=O)NC1CCCC1)C2=O	nt	nt	nt	-9%	nt	nt
CCCCCOc1ccc(NC(=O)Cc2csc(C)n2)cc1	6%[59 µM]	57%	0%	nt	-7%	nt
O=C(N/N=C/c1ccccc1F)C(=O)N1CCCCCC1	-5%	18%	12%	8%	-1%	1%
O=C(Nc1ccc(F)cc1Cl)c1cnc(N2CCOCC2)c2ccccc12	26%[59 µM]	28%[57 µM]	1%	nt	-4%	nt
Cc1[nH]cnc1CSCc1ccc(Cl)cc1	25µM*	32%	?	0%	-20%	-4%
CC(/C=C/c1ccccc1F)=N\NC(=O)c1ccc(Cl)cc1	15%[0.501 µM]	-18%	-3%	-11%	22µM*	5.3µM*
Cc1nn(CC(=O)Nc2ccccc2)c(=O)c2ccccc12	2%[59 µM]	10%	10%	5%	-9%	2%
N#Cc1c(C#N)c(O)c2ccccc2c1O	2µM*	-22%	-34%	13µM*	-32%	13µM*
O=c1c2ccccc2sn1-c1ccc(S(=O)(=O)N2CCCCC2)cc1	nt	?	nt	nt	8.9µM*	1.3µM*
CSc1nnc(NC(=O)c2nc(S(=O)(=O)Cc3ccccc3F)ncc2Cl)s1	28µM*	16%[57 µM]	-11%	?	22µM*	?
Cc1ccc(S(=O)(=O)N2CCN(C(=O)CCC(=O)Nc3ccc(Br)c(C)c3)CC2)cc1	nt	15%	nt	nt	-20%	-2%
CN(C)NC(=S)NC(=O)C12CC3CC(CC(C3)C1)C2	-42%	10%	?	?	?	-11%
NC(CSS(=O)(=O)O)=NCCC12CC3CC(CC(O)(C3)C1)C2	10µM*	?	6%	50µM*	-10%	12µM*
Cc1ccnc(Nc2nc(-c3ccc(O)cc3O)cs2)c1	79µM*	-10%	50µM*	40µM*	?	5%
Cc1ccc(C)c(Nc2c([N+](=O)[O-])cc(C(=O)N3CC(=O)Nc4ccccc43)cc2[N+](=O)[O-])c1	18µM*	?	25µM*	-1%	?	-2%
C/C=C/C(=O)Nc1cccc(C2=NOC3(C2)C[C@@H](C(N)=O)N(C(=O)c2cc([N+](=O)[O-])cc([N+](=O)[O-])c2)C3)c1 (some centres undefined)	-7%[12.7 µM]	22%	-11%	?	-31%	-9%
COc1cc(/C(C)=N/NC(=S)NC(C)C)cc(OC)c1OC	1%[59 µM]	-24%	-5%	5%	-28%	?
S=C(NCCN1CCOCC1)Nc1ccc(Br)cc1	7%[59 µM]	15%	1%	19%	-1%	-8%
CC(=O)N1CC(C)Sc2ccc(S(=O)(=O)NC(C)c3ccccc3)cc21 (centres undefined)	nt	21%	-37%	16%	-18%	-11%
NC(=O)C1CCN(C(=O)CCc2nc3sc4c(c3c(=O)[nH]2)CCCC4)CC1	50µM*	-11%	50µM*	nt	?	-28%
CN(C(=O)c1ccncc1)c1nnc(-c2ccccn2)s1	-4%[12.7 µM]	16%	56µM*	8%	-28%	-6%
COC(=O)c1ccccc1NC(=O)COC(=O)c1ccccc1N=Nc1ccc(N(C)C)cc1	8.9µM*	?	8.9µM*	5%	32µM*	-9%
CCCCNC(=O)C1(C)CCN1C(=O)c1cc2ccccc2s1 (centres undefined)	nt	nt	nt	nt	nt	1%
SMILES	G9a block	HP1b chromo inh	BAZ2B inh	Sfp PPTase inh	JMJD2A Tudor	PLK1 PBD block
COc1ccc(N(C=O)C(C(=O)Nc2c(C)cccc2C)c2ccccc2)cc1 (centres undefined)	nt	54%	nt	nt	-3%	3%
O=C1NC(=O)/C(=C/c2ccco2)N1	6%[0.501 µM]	45%	9%	nt	-1%	nt
O=c1c2cc(F)ccc2sn1-c1ccccc1	0%[0.501 µM]	1%	10µM*	nt	8.9µM*	1.1µM*
CC[C@H](CC[C@H](C)[C@@H]1CC[C@@H]2[C@H]3CC=C4C[C@@H](O)CC[C@]4(C)[C@H]3CC[C@]21C)C(C)C	23%[21.5 µM]	nt	nt	4%	nt	nt
Cc1ccc(S(=O)(=O)N2CCCC(C(=O)O)C2)s1 (centres undefined)	?	13%	-3%	-2%	?	30µM*
COc1ccc(C(=O)Nc2nnc(C3=COCCO3)o2)cc1	-47%	45%	16µM*	-15%	40µM*	-1%
CCC1CN(C(=O)C2CCN(S(=O)(=O)c3c(C)noc3/C=C/c3ccc(C)cc3)CC2)c2cc(C)ccc2O1 (centres undefined)	1%[59 µM]	28%[57 µM]	0%	nt	-1%	nt
Cc1ccc(-c2csc3nc(SCC(=O)Nc4ccc(Cl)c(C(=O)O)c4)[nH]c(=O)c23)cc1	28µM*	0%[57 µM]	?	-14%	-28%	?
COc1ccc(C(=O)N2CCCC(Nc3ccc(C)c(C)c3)C2)cc1 (centres undefined)	-24%	3%	?	0%	?	-7%
Cc1cccc(-n2c(-c3csc(C(C)C)c3)n[nH]c2=S)c1	?	12%	-33%	1%	?	?
O=C(NC(=S)N1CCCCC1)c1cccs1	?	-8%	-37%	-15%	-19%	-4%
Cc1c(C)c2ccc(OCC(=O)NCCCn3ccnc3)cc2oc1=O	1%	42%	-17%[57.1 µM]	-2%	22µM*	-1%
CC(C)CN(C[C@@H](OP(=O)(O)O)[C@H](Cc1ccccc1)NC(=O)O[C@@H]1CCOC1)S(=O)(=O)c1ccc(N)cc1	15%[12.7 µM]	nt	nt	-8%	nt	nt
O=C1NN(c2ccccc2)C(=O)/C1=C/c1ccc(Sc2ccc(Cl)cc2)o1	?	-8%[57 µM]	-36%	-2%	?	3µM*
CCc1cc2c(SCC(=O)N3CCN(C(=O)c4cccs4)CC3)ncnc2s1	nt	nt	nt	nt	nt	0%
O=C(CSc1ncn[nH]1)N1N=C2/C(=C/c3ccco3)CCCC2C1c1ccco1 (centres undefined)	50µM*	-25%	?	-20%	56µM*	-7%
O=c1[nH]c2ccccc2nc1CCc1ccccc1	1%	-15%	-1%	6%	-9%	27µM*
COc1cccc(-c2cn3nc4c(nc3n2)CCCC4)c1	18%[59 µM]	83%	0%	79µM*	-9%	30%
COc1ccc(-c2noc(CSc3nc(-c4ccccc4)cc(=O)[nH]3)n2)cc1	40µM*	37%	26%	?	-18%	-3%
COc1cc2ccnc(Cc3cccc(OC)c3OC)c2cc1OC	1%	14%	-13%	-5%	79µM*	27µM*
CNC(=O)CSc1nc(-c2ccccc2)c(-c2ccccc2)[nH]1	-50%	-4%	-38%[57.1 µM]	19%	-32%	-8%
